6 compounds from PubChem BioAssay can be followed below.

Activity calls are given as the source filed them.

In one test the target is Albumin (Bos taurus) (UniProt P02769). Description: bovine serum albumin binders on microarray, profiling panel, artefact control for SMM control protein annotation, biochemical, small-molecule microarray, Alexa647 label, 635/667 nm fluorescence (AID 1118).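 Also: score merges 667 nm emission intensity and signal-to-noise per printed compound spot.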 To be noted: BSA-A647 binding, fluorescence 635 nm, higher = more signal.
Test [1] can be described thus: small-molecule microarray binders of probe aXIP, primary screen, biochemical, NeuroSMM set, 635/667 nm fluorescence (AID 1119).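 Also: probe is the protein aXip251-270 applied at 1 µg/mL to compound-printed slides; binding of probe to printed compounds measured as 667 nm fluorescence plus signal to noise.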 As to conditions: higher = more signal, called active from +8 up or from −8 down.
Test [2] in a line: small-molecule binders of probe aNOTCH3, primary screen, biochemical, small-molecule microarray, 635/667 nm fluorescence (AID 1120).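 Also: probe is a biotin-tagged antibody raised against NOTCH3 rather than NOTCH3 protein; score merges spot fluorescence near 667 nm with spot signal to noise.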 To be noted: higher = more signal.
The nature of test [3]: small-molecule binders of probe aNOTCH2, primary screen, biochemical, small-molecule microarray, 635/667 nm fluorescence (AID 1121).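 Also: score merges feature fluorescence read at 667 nm with its signal to noise.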 To be noted: higher = more signal.
The target in test [4] is Carbonic anhydrase 2 (Homo sapiens) (UniProt P00918). The test is described as follows: CAII small-molecule binders, profiling panel, biochemical, small-molecule microarray, Alexa647-labelled CAII (AID 1122). To be noted: CAII-A647 binding fluorescence, higher = more signal.
A short description of test [5]: COS7 lysate on small-molecule microarray, probe aHis, 635 nm (AID 1123).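 Also: z-score combines 667nm fluorescence intensity with signal-to-noise per printed compound spot.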 To be noted: COS7 cell lysate, fluorescence, higher = more signal.
A short description of test [6]: compound binding in COS7 lysate, probe aLAP1, primary screen, cell lysate, small-molecule microarray (AID 1124).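 Also: lysate comes from COS7 cells expressing LAP1 and is applied at 0.3 µg/mL; score merges spot fluorescence near 667 nm with signal-to-noise over triplicate slides.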 As to conditions: probe aLAP1, fluorescence, higher = more signal.
The next test deals with Sam68 (KHDRBS1). Description: Sam68 small-molecule binders, primary screen, biochemical, small-molecule microarray, 635 nm fluorescence (AID 1125).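 Also: score merges 667 nm channel intensity with signal to noise over triplicate slides.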 As to conditions: small-molecule microarray binding, higher = more signal.
Test [7] relates to Chordin-like protein 2 (CHRDL2). Description: CHRDL2 small-molecule binders, primary screen, biochemical, small-molecule microarray, 635 nm fluorescence (AID 1126).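 Also: printed compound slides probed with Chrdl2 protein at 4 µg/mL for 1 h at 4 C; score merges 667 nm emission intensity with signal to noise over three replicate slides.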 As to conditions: small-molecule microarray binding, fluorescence 635 nm; higher = more signal.
The target in test [8] is Concanavalin-A (Canavalia ensiformis) (UniProt P02866). Description: ConA small-molecule binders, primary screen, artefact control for SMM control protein annotation, biochemical, small-molecule microarray, Alexa647 label, 635 nm (AID 1127).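 Also: z combines 667 nm emission intensity with signal-to-noise across three replicate slides.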 To be noted: ConA-A647 binding fluorescence, higher = more signal.
The nature of test [9]: anti-His antibody binders, primary screen, artefact control for SMM control protein annotation, biochemical, small-molecule microarray, 635 nm fluorescence (AID 1128).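 Also: score merges feature fluorescence with signal-to-noise for each printed compound spot.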 As to conditions: anti-His Alexa647 antibody binding, higher = more signal.
In test [10] the test system is Human papillomavirus type 1a E7 protein (residues 1-88). Description: HPV1a E7 small-molecule binders, primary screen, biochemical, small-molecule microarray, residues 1-88, 635 nm (AID 1129). As to conditions: small-molecule microarray binding, fluorescence 635 nm; higher = more signal.
Test [11] addresses Focal adhesion kinase 1 (Homo sapiens) (UniProt Q05397). The test is described as follows: small-molecule microarray binders of FAK, primary screen, biochemical, 635/667 nm fluorescence, BSA, DTT (AID 1130).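 Also: composite of spot emission at 667 nm and signal to noise over triplicate slides.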 To be noted: PTK2 binding, 635 nm fluorescence, higher = more signal.
For test [12], the system named is Fibrinogen (Alexa647-labelled). Description: fibrinogen binders on compound microarrays, profiling panel, artefact control for SMM control-protein annotation, biochemical, small-molecule microarray, 635/667 nm fluorescence (AID 1131).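 Also: z-score merges 667 nm fluorescence with per-spot signal-to-noise over triplicate slides.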 To be noted: fibrinogen-A647 binding fluorescence, higher = more signal.
For test [13], the target named is Follistatin (Homo sapiens) (UniProt P19883). Description: follistatin binders on small-molecule microarrays, primary screen, biochemical, small-molecule microarray, 635/667 nm fluorescence (AID 1132). As to conditions: FST binding, 635 nm fluorescence, higher = more signal.
Test [14] has as its target Fibroblast growth factor 2 (Homo sapiens) (UniProt P09038). The test is described as follows: FGF2 binders on small-molecule microarrays, primary screen, biochemical, small-molecule microarray, 635/667 nm fluorescence (AID 1133). As to conditions: small-molecule microarray binding, FGF2, fluorescence 635/667; higher = more signal.
Test [15] is described as follows: mitochondrial membrane potential change in A549 cells, profiling panel, cell-based, JC-1 fluorescence, basal, 24 h, 100 nL (AID 1138).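 Also: A549 lung adenocarcinoma cells under basal conditions with no added stimulus; test concentration not given here.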 To be noted: higher = more signal.
A further test has as its system Lefty1. The test is described as follows: Lefty1 binders on small-molecule microarrays, primary screen, biochemical, small-molecule microarray, 635/667 nm fluorescence (AID 1139). As to conditions: small-molecule microarray binding, fluorescence 635/667; higher = more signal.
The subject of test [16] is wheat germ agglutinin (Triticum aestivum), Alexa647-labelled. Description: wheat germ agglutinin binders on compound microarrays, profiling panel, artefact control for SMM control-protein annotation, biochemical, small-molecule microarray, 635/667 nm fluorescence (AID 1140).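 Also: score merges 667 nm feature emission with signal to noise over triplicate slides.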 To be noted: WGA-A647 binding, 635 nm fluorescence, higher = more signal.
The target of test [17] is Luciferin 4-monooxygenase (Photinus pyralis) (UniProt P08659). The test is described as follows: firefly luciferase enzyme inhibitors, primary screen, biochemical, luminescence, purified enzyme, 2006 set (AID 1141).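 Also: cell-free assay with purified firefly luciferase at 100 ng per well in PBS; test concentration not given here.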 As to conditions: SteadyGlo luminescence, 30 min, higher = more signal, called active from +8 up or from −8 down.
Sequence of Luciferin 4-monooxygenase (Photinus pyralis) (P08659 whole entry, looked up): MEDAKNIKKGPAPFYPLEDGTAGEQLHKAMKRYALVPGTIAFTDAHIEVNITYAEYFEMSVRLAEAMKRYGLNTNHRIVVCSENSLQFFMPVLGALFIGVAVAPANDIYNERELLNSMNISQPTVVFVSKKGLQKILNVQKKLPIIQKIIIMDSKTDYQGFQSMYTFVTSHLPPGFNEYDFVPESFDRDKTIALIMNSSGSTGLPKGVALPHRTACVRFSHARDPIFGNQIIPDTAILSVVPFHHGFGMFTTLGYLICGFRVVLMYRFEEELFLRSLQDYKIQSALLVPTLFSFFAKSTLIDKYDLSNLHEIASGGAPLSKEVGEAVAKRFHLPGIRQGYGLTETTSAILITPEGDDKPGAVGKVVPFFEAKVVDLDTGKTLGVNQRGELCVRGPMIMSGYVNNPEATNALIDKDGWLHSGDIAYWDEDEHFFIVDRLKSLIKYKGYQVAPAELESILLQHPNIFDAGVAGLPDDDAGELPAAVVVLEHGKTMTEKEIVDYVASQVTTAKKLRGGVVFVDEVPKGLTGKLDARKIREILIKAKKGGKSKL

Sequence of Fibroblast growth factor 2 (Homo sapiens) (P09038 whole entry, looked up): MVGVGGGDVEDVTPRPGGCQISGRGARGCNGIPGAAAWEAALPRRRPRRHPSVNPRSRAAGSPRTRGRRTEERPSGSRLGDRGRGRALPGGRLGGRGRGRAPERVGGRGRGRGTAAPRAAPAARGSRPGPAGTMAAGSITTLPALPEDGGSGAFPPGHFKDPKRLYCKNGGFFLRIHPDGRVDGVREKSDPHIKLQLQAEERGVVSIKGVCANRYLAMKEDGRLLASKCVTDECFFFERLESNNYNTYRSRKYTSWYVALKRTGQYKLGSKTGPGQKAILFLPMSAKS
Sequence of Concanavalin-A (Canavalia ensiformis) (P02866 whole entry, looked up): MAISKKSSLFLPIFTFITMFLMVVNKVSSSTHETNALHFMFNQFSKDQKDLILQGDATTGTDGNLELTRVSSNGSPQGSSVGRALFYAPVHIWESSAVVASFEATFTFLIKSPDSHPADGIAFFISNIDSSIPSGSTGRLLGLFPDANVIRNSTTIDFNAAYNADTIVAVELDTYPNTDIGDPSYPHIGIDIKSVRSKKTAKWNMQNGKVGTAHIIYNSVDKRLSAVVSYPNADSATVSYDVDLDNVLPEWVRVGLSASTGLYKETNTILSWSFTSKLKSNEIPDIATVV
Sequence of Follistatin (Homo sapiens) (P19883 whole entry, looked up): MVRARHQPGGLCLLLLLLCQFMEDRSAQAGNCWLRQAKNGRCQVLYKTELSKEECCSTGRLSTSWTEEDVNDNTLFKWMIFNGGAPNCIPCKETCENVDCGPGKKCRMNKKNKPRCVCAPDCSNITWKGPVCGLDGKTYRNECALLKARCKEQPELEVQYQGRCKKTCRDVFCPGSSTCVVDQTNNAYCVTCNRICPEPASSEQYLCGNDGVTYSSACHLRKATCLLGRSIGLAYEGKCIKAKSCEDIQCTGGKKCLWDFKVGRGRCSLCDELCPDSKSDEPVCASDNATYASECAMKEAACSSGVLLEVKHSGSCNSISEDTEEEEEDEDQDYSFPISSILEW
Sequence of Focal adhesion kinase 1 (Homo sapiens) (Q05397 whole entry, looked up): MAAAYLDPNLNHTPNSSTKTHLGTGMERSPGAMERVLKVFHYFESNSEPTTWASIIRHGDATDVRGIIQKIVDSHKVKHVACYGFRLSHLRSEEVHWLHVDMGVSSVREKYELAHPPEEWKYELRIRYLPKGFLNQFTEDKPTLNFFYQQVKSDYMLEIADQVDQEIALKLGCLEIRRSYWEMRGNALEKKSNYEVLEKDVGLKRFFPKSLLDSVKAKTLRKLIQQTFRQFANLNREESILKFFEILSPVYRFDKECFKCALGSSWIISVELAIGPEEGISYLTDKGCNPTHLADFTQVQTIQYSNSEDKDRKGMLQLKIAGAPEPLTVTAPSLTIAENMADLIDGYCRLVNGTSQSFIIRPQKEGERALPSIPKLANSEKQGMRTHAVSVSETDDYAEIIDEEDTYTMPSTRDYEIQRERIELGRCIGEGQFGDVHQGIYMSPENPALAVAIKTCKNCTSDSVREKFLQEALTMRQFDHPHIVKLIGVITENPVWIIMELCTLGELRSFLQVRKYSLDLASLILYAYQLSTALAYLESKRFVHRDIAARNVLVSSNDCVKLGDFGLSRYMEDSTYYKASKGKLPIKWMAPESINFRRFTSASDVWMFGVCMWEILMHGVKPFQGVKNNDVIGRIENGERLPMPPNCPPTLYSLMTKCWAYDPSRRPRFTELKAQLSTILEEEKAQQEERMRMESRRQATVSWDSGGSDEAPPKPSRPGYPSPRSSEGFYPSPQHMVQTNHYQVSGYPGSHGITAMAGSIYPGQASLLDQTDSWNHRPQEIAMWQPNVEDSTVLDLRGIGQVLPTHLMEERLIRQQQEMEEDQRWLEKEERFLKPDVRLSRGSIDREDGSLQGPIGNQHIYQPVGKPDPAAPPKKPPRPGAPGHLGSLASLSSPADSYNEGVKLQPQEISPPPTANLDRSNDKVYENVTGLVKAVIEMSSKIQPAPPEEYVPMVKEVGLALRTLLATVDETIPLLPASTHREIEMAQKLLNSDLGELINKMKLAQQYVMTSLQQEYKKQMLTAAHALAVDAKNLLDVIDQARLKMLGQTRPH
Sequence of Albumin (Bos taurus) (P02769 whole entry, looked up): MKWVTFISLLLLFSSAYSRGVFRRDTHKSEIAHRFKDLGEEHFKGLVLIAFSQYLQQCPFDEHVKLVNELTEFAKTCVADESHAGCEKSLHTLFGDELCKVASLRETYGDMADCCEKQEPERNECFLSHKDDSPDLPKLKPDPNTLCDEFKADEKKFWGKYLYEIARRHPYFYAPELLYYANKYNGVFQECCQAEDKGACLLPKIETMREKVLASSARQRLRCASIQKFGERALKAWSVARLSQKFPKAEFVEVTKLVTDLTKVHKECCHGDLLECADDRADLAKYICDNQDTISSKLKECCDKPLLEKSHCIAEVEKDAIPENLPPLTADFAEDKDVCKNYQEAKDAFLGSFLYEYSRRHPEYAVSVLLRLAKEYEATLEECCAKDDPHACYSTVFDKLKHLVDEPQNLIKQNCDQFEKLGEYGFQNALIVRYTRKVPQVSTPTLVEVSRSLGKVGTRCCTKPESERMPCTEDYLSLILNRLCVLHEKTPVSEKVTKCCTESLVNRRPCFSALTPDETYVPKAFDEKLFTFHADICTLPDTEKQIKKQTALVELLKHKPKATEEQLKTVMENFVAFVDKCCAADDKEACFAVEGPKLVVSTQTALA

For `C#CCNCc1ccccc1`, the composite z-score in the test with Albumin (Bos taurus) was -0.172; in test [2] it was -0.201; in test [3] it was -0.117; in [4] it was -0.0848; in test [5], -0.0833; in test [6], 0.149. In addition, the composite z-score in the test with Sam68 (KHDRBS1) is 0.44; in test [7], 0.128; in test [8] it was 0.159; in test [9] it was 0.3; in test [10] it was 0.736; in test [11], -0.101. The composite z-score is -0.395 in test [12]; 0.065 in [13]; 0.166 in test [14]; 0.0644 with Lefty1; -0.219 in [16]. Further, the composite Z-score in test [1] is 0.204 (inactive). Besides, the z-score was 0.588 in test [15] and -0.352 (inactive) in test [17].
In the case of `Cc1ccc(S[C@]2(C(=O)O)CC(=O)N(Cc3ccccc3C(F)(F)F)[C@@H]2c2ccc(CO)cc2I)cc1`, the composite z-score is 0.426 with Albumin (Bos taurus); -0.0716 in [2]; 0.0477 in test [3]; 0.502 in [4]; 1.74 in test [5]; 1.51 in test [6]. Further, the composite z-score is 0.406 in the test with Sam68 (KHDRBS1); -0.673 in test [7]; -0.0929 in [8]; 0.275 in [9]; 0.0179 in [10]; -0.0066 in [11]. Also, the composite z-score is 0.0184 in test [12]; 0.0699 in [13]; 0.511 in test [14]; -0.781 in the test on Lefty1; 0.75 in [16]. For the same compound, in test [1], the composite Z-score is 0.286 (inactive). Also, the z-score is 0.348 in test [15] and -0.499 (inactive) in [17].
With `C=C(CCCC)/C(=C/C[C@H](OC(C)=O)c1ccc(OCCO)cc1)c1cnc2ccccc2c1`, the composite z-score in the test with Albumin (Bos taurus) was 0.466; in test [2] it was 0.116; in [3], -0.108; in test [4], 0.471; in [5], 1.2; in test [6], 0.117. For the same compound, the composite z-score is 1.31 in the test with Sam68 (KHDRBS1); 1.05 in test [7]; 0.817 in [8]; 0.91 in [9]; 0.78 in test [10]; -0.115 in test [11]. Moreover, the composite z-score in test [12] amounted to 0.387; in test [13] it was 0.735; in test [14], 0.623; with Lefty1, 1.15; in [16], 0.869. In addition, the composite Z-score in test [1] was 0.0474 (inactive). The z-score was 0.649 in test [15] and -0.126 (inactive) in test [17].
Turning to `CN(C)CCCCNC(=O)[C@@H]1C[C@@H]2C(=O)N[C@@H](CCCCN)C(=O)N2[C@@H]1c1ccc(O)cc1`, the composite z-score with Albumin (Bos taurus) is -0.153; in [2], -0.0613; in test [3] it was -0.0241; in test [4], -0.0397; in test [5] it was 1.7; in test [6] it was 0.0496. The composite z-score with Sam68 (KHDRBS1) is 0.239; in [7], 0.965; in test [8], 1.19; in test [9] it was 0.253; in test [10], -0.0102; in test [11] it was -0.0748. The composite z-score in [12] worked out at 0.223; in test [13], 1.34; in test [14], 1.68; in the test with Lefty1, 0.896; in [16] it was 0.857. In test [1], the composite Z-score was 0.237 (inactive). Besides, the z-score in test [15] is -1.38; in test [17] it was -0.0213 (inactive).
`CCOC(=O)C1=C[C@@H](C(C)C)N(S(=O)(=O)c2ccc(C)cc2)[C@H]1c1ccccc1F`: the composite z-score is 0.81 with Albumin (Bos taurus); 0.0576 in test [2]; -0.0877 in test [3]; 0.62 in test [4]; 1.66 in test [5]; -0.144 in test [6]. Also, the composite z-score in the test on Sam68 (KHDRBS1) was 1.31; in [7], -0.333; in [8], 1.17; in test [9], 0.654; in [10], 1.2; in test [11], -0.0031. The composite z-score in [12] came out at 1.02; in [13], 0.96; in test [14] it was 0.307; with Lefty1, 0.187; in [16], 0.927. For the same compound, the composite Z-score in [1] was 0.594 (inactive). In addition, the results for the z-score in [15] and in [17] were 2.33 and 1.82 (inactive), respectively.
For `COc1cc(CO)cc(I)c1O[C@H]1C=C(C(=O)NCCO)C[C@@H](N(C(=O)c2cc3ccccc3oc2=O)C2CCCCCC2)[C@@H]1O`, the composite z-score was 0.179 with Albumin (Bos taurus); 0.0084 in [2]; -0.0282 in [3]; -0.177 in test [4]; -0.149 in [5]; 0.0826 in test [6]. Further, the composite z-score was 0.0348 with Sam68 (KHDRBS1); 0.13 in test [7]; 0.66 in test [8]; 0.0786 in [9]; -0.832 in test [10]; -0.314 in test [11]. Further, the composite z-score in [12] came out at 0.138; in test [13], 0.625; in test [14], 1.32; in the test with Lefty1, 0.803; in test [16], 0.972. The composite Z-score in [1] is -0.161 (inactive). Besides, the values for the z-score in test [15] and in [17] were -1.79 and 0.93 (inactive), respectively.
